PubChem BioAssay (Tox21)
Unmarked numbers belong to inactive results. Where a call stands in place of a potency, no number is given. Active and inactive are the calls of the source. The call rests on the fitted dose curve.

assay: G protein-coupled receptor (GPCR) small molecule agonists, calcium flux assay: HEK293 wild type cell line counter screen (AID 1920065); conditions: HEK293 WT calcium flux, fluorescence, agonist mode; series mostly up to 57.6 µM
Description: U.S. Tox21 Program National Center for Advancing Translational Sciences [NCATS] Division of Preclinical Innovation [DPI] U.S. Environmental Protection Agency [EPA] National Institutes of Environmental Health Sciences [NIEHS] National Toxicology Program [NTP] U.S. Food and Drug Administration [FDA] Assay overview: The increased intracellular calcium release that occurred upon G protein-coupled receptor (GPCR) activation led to the frequent use of calcium flux assays to detect GPCR activation. For the purpose of studying and screening compounds that may activate GPCR, receptor-overexpressing models were typically generated using Hek293 wild-type (WT) cells. In order to eliminate the compounds that may have induced calcium release for non-specific activation, a counter-assay utilizing calcium flux on Hek293 WT cells was performed. The data were formulated in order to serve as a control for any calcium flux detection utilizing Hek293 cells with either GPCR overexpression or gene modification. The procurement of Hek293 WT cells from ATCC. Fluorescence intensity can be utilized to determine the activation of the compound in a calcium flux assay. As a counter control, this cell line was utilized to screen the Tox21 10K compound library.
Assay Protocol Summary: Hek293 cells were dispensed at 1500cells/4uL/well in 1536-well black wall/clear bottom plates using a multidrop dispenser. After the assay plates were incubated at a 37 C/5% CO2 incubator for 18 hours, 4 uL of Calcium Dye Solution was added to each well. The plates were incubated at 37 C for 1 hour. For agonist mode, 23 nL of compounds dissolved in DMSO, positive control (ATP) or DMSO only was transferred to the assay plate by a pin tool station. The fluorescence intensity in the plates was measured using FDSS 7000EX kinetic plate reader with a filter set of Ex/Em=480/540 for 3 min at 1 sec intervals. Each test compound was measured at 15 concentrations and in triplicates.

| Compound | Potency | activation |
| --- | --- | --- |
| Cc1ccc(C)c([N+](=O)[O-])c1 | inactive | – |
| CCc1c(C(=O)NN2CCCCC2)nn(-c2ccc(Cl)cc2Cl)c1-c1ccc(Br)cc1 | inactive | – |
| O=C(O)COCCN1CCN(C(c2ccccc2)c2ccc(Cl)cc2)CC1 (stereo not given) | inactive | – |
| O=C[C@@H](O)[C@H](O)[C@H](O)CO | inactive | – |
| CC[C@H]1OC(=O)[C@H](C)[C@@H](O[C@H]2C[C@@](C)(OC)[C@@H](O)[C@H](C)O2)[C@H](C)[C@@H](O[C@@H]2O[C@H](C)C[C@H](N(C)C)[C@H]2O)[C@](C)(O)C[C@@H](C)CN(C)[C@H](C)[C@@H](O)[C@]1(C)O | inactive | – |
| Cc1ccc(N)cc1O | inactive | – |
| CCN(CCCc1ccccc1)CCCc1ccccc1 | inactive | – |
| COc1ccc2cc1Oc1ccc(cc1)C[C@H]1c3c(cc4c(c3Oc3cc5c(cc3OC)CCN(C)[C@@H]5C2)OCO4)CCN1C | inactive | – |
| CC(C)=CCC[C@](C)(O)[C@@H]1CC=C(C)CC1 | inactive | – |
| COCCOC(=O)CC#N | inactive | – |
| CNc1ccc([N+](=O)[O-])cc1 | inactive | – |
| CCC(CC)Nc1ccc(C)c(C)c1 | inactive | – |
| COCc1nnc(-c2ccc[n+]([O-])c2)n1-c1c(Cl)c(Cl)cc2[nH]c(=O)c(=O)[nH]c12 | inactive | – |
| Nc1nc(Cl)nc2c1ncn2[C@H]1C[C@H](O)[C@@H](CO)O1 | inactive | – |
| Cc1cc(-c2ccc(N=Nc3cc(S(=O)(=O)O)c4ccccc4c3N)c(C)c2)ccc1N=Nc1cc(S(=O)(=O)O)c2ccccc2c1N | inactive | – |
| CC1=C(C=O)C(C)(C)CCC1 | inactive | – |
| CC(=O)OC(C)OC(=O)C(C)c1ccc(-c2ccccc2)c(F)c1 (stereo not given) | inactive | – |
| O=C(O)O | – | -0.66% [at 5.23 µM] |
| O=[N+]([O-])C1(Br)COCOC1 | inactive | – |
| Nc1nc(Cl)cc(Cl)n1 | inactive | – |

| Compound | Potency | activation |
| --- | --- | --- |
| CCCCCCCCCCCC(=O)OCC | inactive | – |
| Nc1ccc(N=Nc2ccccc2)c(N)c1 | inactive | – |
| COC(=O)Nc1nc2ccc(C(=O)c3cccs3)cc2[nH]1 | inactive | – |
| NC(=O)Nc1nc2ccccc2[nH]1 | inactive | – |
| OCCOc1cccc(OCCO)c1 | inactive | – |
| CCCCCCOc1ccc(O)cc1 | inactive | – |
| Cc1ccc(O)c2ncccc12 | inactive | – |
| CN1CCC(Nc2ncc3ncnc(Nc4ccc(F)c(Cl)c4)c3n2)CC1 | inactive | – |
| CCCCC(=O)O[C@]1(C(=O)CO)[C@@H](C)C[C@H]2[C@@H]3CCC4=CC(=O)C=C[C@]4(C)[C@@]3(F)[C@@H](O)C[C@@]21C | inactive | – |
| CN1C(C(=O)Nc2ccccn2)=C(O)c2sccc2S1(=O)=O | inactive | – |
| CCCCC(CC)CNC(=O)CC(C)OC(=O)CCC(=O)O (stereo not given) | inactive | – |
| CC1=Nc2ccc3ccccc3c2C1(C)C | inactive | – |
| CC(=O)O[Si](C)(OC(C)=O)OC(C)=O | inactive | – |
| O=C1CCCCCO1 | inactive | – |
| N[C@@H](CCC(=O)N[C@@H](CS)C(=O)NCC(=O)O)C(=O)O | – | -1.3% [at 11.8 µM] |
| Nc1nc2ccc(OC(F)(F)F)cc2s1 | inactive | – |
| Fc1ccccc1 | inactive | – |
| CN1CCN(CCC(=O)N2c3ccccc3Sc3ccc(C(F)(F)F)cc32)CC1 | inactive | – |
| CC(C)(C)c1csc(-c2cc3cc(OCc4ccccc4CC(=O)O)ccc3o2)n1 | inactive | – |
| Nc1nc(F)nc2c1ncn2[C@@H]1O[C@H](CO)[C@@H](O)[C@@H]1O | inactive | – |
